Source: PubChem (National Center for Advancing Translational Sciences (NCATS))
3T3 cytotox – NIH 3T3 cell cytotoxicity | NIH 3T3 viability, CellTiter-Glo ATP luminescence, 48-72 h | Potency, µM (series often up to 96.7 µM), for inactives: top-dose activity change, negative = cytotoxicity, hits mostly inhibitors | 4.3% of 94,000 active; note: nearly all actives have a fitted effect of over 55% in size
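Cells were seeded at 400 per well, treated with pin-transferred compound, and kept 48 or 72 hr at 37 °C before CellTiter-Glo addition and luminescence imaging of cellular ATP.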
GPT2 inh – inhibitors of human GPT2 alanine aminotransferase. Q8TD30. Recombinant GPT2, coupled pyruvate oxidase/HRP Amplex Red fluorescence. Potency, µM (series often up to 57.7 µM), for inactives: at the top dose activity change, negative = inhibition, most hits filed as inhibitors. 0.25% of 100,000 active; note: nearly all actives have a fitted effect of over 60% in size
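Fluorescence of coupled pyruvate oxidase/HRP/Amplex Red system (50uM Amplex, 30 min, dark) reports pyruvate formed by GPT2. Enzyme reaction: 10ng/uL GPT2, 2mM L-alanine, 250uM a-KG, 30 min room temperature, pH 7.5; 50uM AOA control.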
HEK293 tox – kills HEK 293 cells; HEK 293 viability, ATP luminescence (CellTiter-Glo), 48-72 h; Potency, µM (series often up to 115 µM), for inactives: at the top dose activity change, negative = cytotoxicity, usual class: inhibitors; 6.6% of 94,000 active; AID 1345083; note: nearly all actives have a fitted effect of over 60% in size
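Cytotoxicity was scored by loss of ATP-coupled luminescence (CellTiter-Glo) in HEK 293 cells. Compound treatment ran 48 or 72 hr at 37 degree Celsius, 5% CO2, 95% humidity.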
Luciferase inh – Photinus pyralis luciferase inhibition | purified P. pyralis luciferase, luminescence, biochemical | P08659 | Potency, µM (doses to about 115 µM), actives largely listed as inhibitors | AID 1347043 | 2.5% of 76,000 active; note: nearly all actives have a fitted effect of over 65% in size
Target sequence (P08659 whole entry, looked up): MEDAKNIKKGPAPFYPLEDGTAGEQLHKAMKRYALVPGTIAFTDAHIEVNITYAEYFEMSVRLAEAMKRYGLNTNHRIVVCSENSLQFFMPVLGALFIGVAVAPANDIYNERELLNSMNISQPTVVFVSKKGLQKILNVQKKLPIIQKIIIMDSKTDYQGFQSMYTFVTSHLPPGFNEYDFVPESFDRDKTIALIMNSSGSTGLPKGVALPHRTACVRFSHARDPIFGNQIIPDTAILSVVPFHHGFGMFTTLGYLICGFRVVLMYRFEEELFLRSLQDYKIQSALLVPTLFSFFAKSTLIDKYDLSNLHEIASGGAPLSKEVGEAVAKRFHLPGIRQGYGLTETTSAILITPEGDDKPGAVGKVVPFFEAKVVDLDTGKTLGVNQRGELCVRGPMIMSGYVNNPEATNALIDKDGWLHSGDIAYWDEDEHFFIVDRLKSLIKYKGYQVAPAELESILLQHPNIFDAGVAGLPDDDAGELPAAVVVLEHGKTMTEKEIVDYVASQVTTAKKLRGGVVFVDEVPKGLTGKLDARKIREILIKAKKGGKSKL
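Luminescence read by CCD imager after adding enzyme (10nM final) to wells holding compound, titrated in qHTS. Substrates 10uM each D-luciferin and ATP; buffer 50mM Tris acetate pH 7.5, 10mM Mg acetate, Tween-20, BSA.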
NPR1 antag – blocks ANP-stimulated signaling of human Npr1 receptor. HEK293 hNpr1 GloSensor cGMP, ANP-stimulated luminescence. AID 1347048. Potency, µM (top dose mostly 46.3 µM), without a hit: top-dose activity change, negative = inhibition, hits mostly inhibitors. 1.6% of 76,000 active. P16066; calls by dose curve; note: nearly all actives have a fitted effect of over 60% in size
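Compound pre-incubated 30 min at room temperature on GloSensor-loaded HEK293 cells stably carrying hNpr1 and the pGS-40F cGMP biosensor. Stimulation uses hNppA at 0.1 nM final; luminescence is taken at baseline and 20 min post-agonist.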
An asterisk follows results filed as active; i = inactive; ? = inconclusive; / = no result shown; [ ] = dose if it differs, or a comment. Compounds with a hit are over-represented: about 10% of the library has one in this group of screens. Unless noted, calls come from the whole dose curve; as a rule, active = well fitted curve in the direction sought with a large enough effect; inconclusive = small, poorly fitted or top-dose-only effect, or another doubt; inactive = no such curve, though single readings can be large; an effect the other way counts as inactive or inconclusive. % is set by controls: 0 for no effect and ±100 for the full control effect; potency is the fitted concentration of half-maximal effect.

SMILES	3T3 cytotox	GPT2 inh	HEK293 tox	Luciferase inh	NPR1 antag
O=C(Cc1c[nH]c2ncc(-c3cccc(O)c3)cc12)N1CCOCC1	?	i	?	i	-27%[70.6 µM]
CC(C)(C)CN1CCOC[C@H]1c1ncc(-c2ccc(Cl)cc2)[nH]1	89µM*	-14%[88.5 µM]	79µM*	i	-18%[70.6 µM]
C[S+](=O)([O-])N1CCc2nc(-c3ccccc3)nc(-c3ccc(Cl)cc3)c2C1	-16%	i	-16%	i	4%
O=C(NCCc1ccc(Cl)cc1)c1nc2cccnc2n(CCc2ccccc2)c1=O	?	2%	?	/	/
O=C(NCc1ccco1)N1CCc2nc3cc(-c4ccccc4Cl)[nH]n3c(=O)c2C1	?	-12%	?	14µM*	-15%
O=C1CN(C(=O)CCC(=O)N2CCCC(Cc3nncn3-c3ccccc3)C2)c2ccccc2N1 (stereo unspecified)	-7%	0%	-5%	i	3%
Cc1nn(-c2ccc(C(C)(C)C)cc2)c(C)c1[C@@H]1C=C[C@@H](NC(=O)NC(C)C)C1	45µM*	i	45µM*	14µM*	?
CC(=O)NC1(C)CCCN(Cc2cccc(-c3ccccc3)c2)C1 (stereo unspecified)	?	-5%[88.5 µM]	?	i	-2%[70.6 µM]
COC(=O)[C@@H]1Cc2c([nH]c3ccccc23)[C@H]2C[C@@H](NCc3cccs3)C[C@@H](c3ccc(F)cc3)N21	79µM*	1%	?	i	0%
O=C(c1nc(-c2ccc(Cl)cc2Cl)c2ccccn12)N1CCN(c2ncccn2)CC1	?	-17%	40µM*	/	/
CC(C)(C)OC(=O)NCCCC(=O)N1CCC(n2c(=O)[nH]c3ccccc32)CC1	-30%	3%	?	i	20µM*
COc1ccc(Nc2nc(-c3c(C)noc3C)cc3cc(CN(C)C)oc23)cn1	79µM*	i	79µM*	i	-1%[70.6 µM]
O=C(CNC(=O)c1ccc(-c2cccc(C(F)(F)F)c2)cc1)NC1CCCC1	?	-8%	?	/	/
COc1cccc(-c2cc3c(=O)n(CCNC(=O)Cc4ccc(Cl)cc4)ccn3n2)c1	-26%	i	-26%	?	?
CC(NC(=O)c1cc(-c2ccncc2)cn1C)c1ccc(F)cc1 (stereo unspecified)	-24%	-3%	79µM*	i	-10%
COCCCNC(=O)C1CCCN1Cc1cccc(-c2ccc(C)c(Cl)c2)c1 (stereo unspecified)	40µM*	/	?	/	/
CC(=O)NCC(=O)N1CCCC(n2cc(-c3nc(-c4ccccc4)no3)nn2)C1 (stereo unspecified)	-18%	-12%	-23%	35µM*	-10%
CN(Cc1ccsc1)Cc1cccc(C(F)(F)F)c1	-18%[138 µM]	3%[88.5 µM]	-15%[172 µM]	/	/
Cc1ccc(C(=O)N2CCCN(c3cc(-c4ccc(Cl)cc4)[nH]n3)CC2)cc1C	35µM*	-13%	?	i	-22%
Cn1cc(CN2C[C@@H](F)[C@@H](OCc3nc4ccccc4n3C)C2)c2ccccc21	?	3%[88.5 µM]	?	i	?
O=C(NCc1ccc2c(c1)OCO2)c1nc(-c2ccc(Cl)cc2Cl)c2ccccn12	?	i	32µM*	i	4%
COc1cccc(CN2CCC(Cc3ncc(C)n3Cc3ccccc3)C2)c1 (stereo unspecified)	35µM*	-1%	45µM*	i	-19%
Cc1cc(C)cc(NC(=O)C2CCN(C(=O)c3ncn4c3COC(c3ccc(F)cc3)C4)CC2)c1 (stereo unspecified)	1%	-13%	5%	?	-3%
CC(C)(C)NC(=O)N1CCCC1c1nc(CCOCC2CC2)no1 (stereo unspecified)	i	i	i	/	/
COCCC1(NC(=O)c2ccccc2)CCN(Cc2cn[nH]c2-c2cccs2)CC1	-19%	i	-6%	i	-10%
SMILES	3T3 cytotox	GPT2 inh	HEK293 tox	Luciferase inh	NPR1 antag
CC(Cc1cnccn1)NC(=O)c1ccc2nc(-c3ccc(F)cc3)cn2c1 (stereo unspecified)	-7%	0%	?	40µM*	6%
Cn1cccc1C(=O)N1CCC(n2cc(-c3nc(-c4ccccc4)no3)nn2)C1 (stereo unspecified)	?	i	45µM*	?	18µM*
O=C(Nc1ccc(F)cc1F)c1cc(-c2ccc[nH]2)n[nH]1	-24%	i	?	14µM*	2%
CC1CCCCC1Nc1ncnc2c1CN(C1CCCNCC1)C(=O)CN2C (stereo unspecified)	5%	?	-1%	/	/
OC[C@@H]1CN(C2CCCCC2)C[C@H]1c1nc(-c2ccncc2)no1	-18%	1%	-27%	?	5%
NCc1ccc(-c2ccc(F)cc2)cc1	89µM*	-7%[88.5 µM]	100µM*	/	/
CN1CCCC12Cc1ccccc1CN(S(=O)(=O)c1ccccc1)C2 (stereo unspecified)	?	-2%	?	/	/
O=[S+]([O-])(NC1CCCN(c2ccc3nnc(-c4ccccc4)n3n2)C1)c1ccccc1 (stereo unspecified)	?	/	22µM*	/	/
Cc1ccccc1C(=O)NC1CCN(c2ccnc3ccnn23)C1 (stereo unspecified)	?	i	?	/	/
O=S1(=O)CC(COCc2ccccc2)CN1c1ccccc1 (stereo unspecified)	?	/	-16%	/	/
CC(C)NC(=O)N1CCCC1C(=O)N1CCC(N2CCCC2=O)CC1 (stereo unspecified)	-26%	?	0%	/	/
Fc1ccc(-c2cnc([C@@H]3COCCN3Cc3cnc4ccccc4c3)[nH]2)c(F)c1	?	-5%[88.5 µM]	89µM*	i	-14%[70.6 µM]
CNC(=O)c1cc(C)cc2onc(C3CCCN3C(=O)Cc3ccccc3)c12 (stereo unspecified)	-18%	/	2%	/	/
CCNc1nccc(N2CCC(CC(=O)N(CC)CC)CC2)n1	?	1%	?	i	-6%
Cc1nc2n(c1C(=O)Nc1cc(-c3ccc(F)cc3)[nH]n1)CCC(Nc1ccc(F)cc1)C2 (stereo unspecified)	32µM*	-2%	?	?	-18%
O=C(c1cnc2n[nH]c(-c3ccccc3)c2n1)N1CCN(c2ccccn2)CC1	?	-12%[88.5 µM]	71µM*	i	-13%[70.6 µM]
CC(C)N1CCC2(CC1)CN(C(=O)c1cccnc1)Cc1ccccc1O2	-21%	i	3%	/	/
CCCNC(=O)CCc1ccc2c(c1)CN(C(=O)NCC)CCO2	-12%	i	1%	i	2%
CCC1Oc2ccc(NC(=O)Cc3ccccc3)cc2CN(Cc2ccc3c(c2)OCO3)C1=O (stereo unspecified)	?	-13%	35µM*	i	-15%
